# Bioassay records (PubChem BioAssay)
# Mtb hypoxia rep: reduces hypoxia-regulated biosensor signal in M. tuberculosis; actives 0.1% (n = 300,000); M. tuberculosis hypoxia-regulated fluorescent reporter, fluorescence; fluorescence inhibition, % (test concentration not listed); in the data active = fluorescence inhibition mostly above about 23%, no sharp cut-off; inactive = mostly below about 17%
# ugtP null kill: kills S. aureus RN4220 lacking UgtP | S. aureus RN4220 ugtP deletion, OD600 growth, 16 h | growth inhibition, % (no concentration beside the values) | actives 0.54% (n = 330,000) | AID 1259309; in the data active = growth inhibition above about 68%;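 also: plate controls were untreated wells for no effect and antibiotic for full effect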
# SSB-PriA inh: inhibitors of Klebsiella pneumoniae PriA binding to SSB C-terminal tail | AlphaScreen SSBct-PriA binding, biotinylated peptide | inhibition, % at 33 µM | actives 0.6% (n = 430,000); in the data active = inhibition mostly above about 37%, no sharp cut-off; inactive = mostly below about 20%;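 also: plate controls were negative control peptide for no effect and reference peptide for full effect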
# RN4220 kill: kills Staphylococcus aureus RN4220. S. aureus RN4220 growth, OD600, 16 h. inhibition, % (concentration not given with the values). AID 1259311. actives 0.33% (n = 330,000); in the data active = inhibition above about 85%;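 also: plate controls were untreated cells for no effect and reference antibiotic for full effect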
# * = called active by the depositor; / = not tested or not shown; ! = not confirmed by another sample. The list is not random: actives were taken first. Their share in the collection is about 1.1%.
SMILES,Mtb hypoxia rep,ugtP null kill,SSB-PriA inh,RN4220 kill
O=C(CSc1ccc(-c2ccccn2)nn1)Nc1ccc(Cl)cc1,/,/,31,/
COc1ccc2nc(-c3cccc(NC(=O)c4ccc(Br)o4)c3)cn2n1,/,/,-21,/
O=S(=O)(Nc1cccnc1)c1ccc(Oc2ccccc2Cl)cc1,/,/,-15,/
O=C(c1ccc(-c2cccs2)cc1)N1CC(N2C(=O)C3CC=CCC3C2=O)C1 (configuration not stated),/,/,-8,/
Cc1c(C(=O)NCC2COC3(CCCC3)O2)cccc1[N+](=O)[O-] (configuration not stated),/,/,8,/
Cc1cc(C(=O)N2CCC[C@H](c3nnc(-c4ccsc4)o3)C2)c(C)o1,/,/,-2,/
CC1CN(C(=O)/C=C/c2ccc3c(c2)OCO3)CC(C)O1 (configuration not stated),91*,-1,-4,0
CC(C)NC(=O)CSc1cccc2cccnc12,/,/,34,/
O=C1NCCN1C(=O)NCC1Cc2ccccc2CO1 (configuration not stated),/,/,-9,/
COc1ccc(C(=O)Cn2nc(CNc3ccc(Br)cc3)[n+]3c2CCCCC3)cc1,/,98*,11,99*
O=C(Nc1nc(-c2ccccn2)cs1)C1CC(=O)N(c2ccc3c(c2)OCCO3)C1 (configuration not stated),-1,-7,78*,4
O=C(NCCN1Cc2cc(Cl)ccc2OCC1=O)c1ccno1,/,/,2,/
CCOC(=O)N1CCC(NC(=O)c2cc(=O)c(OCc3cccc(OC)c3)cn2C)CC1,/,/,-6,/
CCOc1ncccc1C(=O)NCCn1nc(-c2ccc(Cl)cc2)ccc1=O,/,/,6,/
Cc1cccc(NC(=S)NN=Cc2ccc([N+](=O)[O-])s2)c1,/,/,39*,/
COc1ccc(C(=O)C(C)OC(=O)CNC(=O)c2ccco2)cc1 (configuration not stated),31*,12,8,5
COc1cccc(-c2nnc(NC(=O)c3ccc(Cl)s3)o2)c1,3,100*,-16,100*
O=C1C=C/C(=N/Oc2ccc([N+](=O)[O-])cc2[N+](=O)[O-])c2cccnc21,/,/,-1,/
CCCOc1nc(SCCC)nc2c1cnn2-c1ccccc1,-4,93*,-16,-5
CCN(CC)C(=S)SC1=C(Cl)CS(=O)(=O)C1,/,/,98*,/
O=C1C=C(c2cccs2)C[C@H](c2ccccc2)[C@H]1n1nnc([N+](=O)[O-])n1,21,98*,28,72
O=C1NC2(CCCCC2)Cc2ccccc21,7,0,-6,2
COc1ccccc1OCC(=O)NC[C@H]1CCCN1c1ccccc1,/,/,21,/
O=C(NC(=S)Nc1ccc(S(=O)(=O)N2CCCCC2)cc1)c1ccccc1,/,86*,-1,7
CCc1ccc(NC(N)=Nc2nc(CSc3ccccn3)cc(=O)[nH]2)cc1,/,/,-11,/
SMILES,Mtb hypoxia rep,ugtP null kill,SSB-PriA inh,RN4220 kill
Cc1c(C(O)=C2C(=O)C(=O)N(CCCN(C)C)C2c2cccs2)cnn1-c1ccccc1 (configuration not stated),/,/,-8,/
COc1ccc(Br)c(C(=O)NCCn2nc(C)cc2C)c1,/,/,-12,/
CN(C)c1ccc(NC(=S)c2ccccn2)cc1,16,26,64,6
Cc1cccc(CC(=O)NCCn2c(C)cc3ccccc32)c1,10,-5,38,-6
Cc1cccc(C(=O)NC(=S)Nc2ccc(N3CCOCC3)cc2)c1,-4,87*,15,2
N#Cc1cnc(-c2ccccn2)nc1N,/,/,83*,/
CCOc1ccccc1OCCCC(=O)Nc1cccc(S(=O)(=O)N2CCOCC2)c1,26*,3,3,0
c1ccc(CNc2nc(-c3ccccn3)nc3ccccc23)cc1,4,13,64*,-1
CCOC(=O)C(NCc1ccccn1)(NC(=O)c1cccnc1)C(F)(F)F (configuration not stated),/,-17,51*,13
Cc1ccc(S(=O)(=O)N2CCOCC2)cc1NC(=O)C(c1ccc(Cl)cc1)C(C)C (configuration not stated),3,91*,-3,89*
[O-][n+]1cccc2c(Br)cc(Br)c(O)c21,-1,-10,69*,20
Cc1nc(N)sc1C(=O)N(C)C,/,/,14,/
Cc1c(C=NNc2nc3ccccc3[nH]2)c2ccccc2n1C,-13,99*,/,99*
Cc1ccccc1C(=O)N1CCN(c2ccc3nnc(-c4ccco4)n3n2)CC1,/,/,-2,/
O=C1NC(=O)C(=Cc2ccc(Cl)cc2Cl)S1,7,93*,/,91*
C(=NN(c1ccccc1)c1ccccc1)c1ccc2c(c1)OCO2,4,95*,-15,-2
